The source of these data is PubChem BioAssay (NCATS).

Records with an inconclusive call do not appear. Where a call stands in place of a potency, no number is given. Activity calls are given as the source filed them. The call rests on the fitted dose curve; in most records, active means well fitted inhibition curve with a large enough effect; inconclusive means small, poorly fitted or top-dose-only effect; inactive means flat fitted curve, though single readings scatter.

Calcium and integrin-binding protein 1 (Homo sapiens), sequence (Q99828 whole entry, looked up): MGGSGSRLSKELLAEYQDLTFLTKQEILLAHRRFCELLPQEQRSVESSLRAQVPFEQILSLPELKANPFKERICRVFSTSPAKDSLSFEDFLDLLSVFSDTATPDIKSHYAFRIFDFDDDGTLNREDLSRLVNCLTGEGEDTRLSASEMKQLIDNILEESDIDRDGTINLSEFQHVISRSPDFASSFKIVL

This assay concerns the target Calcium and integrin-binding protein 1 (Homo sapiens) (UniProt Q99828). In words: Primary qHTS for Identification of Calcium Integrin Binding Protein 1 (CIB1) Competitor (AID 1508620). Further: top concentration of the series differs between compounds. The settings on record: CIB1-GST / FITC-alphaIIb peptide fluorescence polarization; series mostly up to 114 µM. A digest of the protocol: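 Fluorescence polarization competition: GST-tagged CIB1 (1 uM final) preincubated with compound 15 min at room temperature, then FITC-labelled alphaIIb peptide (100 nM final) added. After 15 min at room temperature, polarization read at Ex 480/Em 540.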
(In qHTS, concentration-response curves come from the screen itself.)
As to `CC(=O)Nc1ccc(S(=O)(=O)Nc2ccc(C)c(C)c2)cc1`, the Potency result is “inactive”.
The result for `CC(C)COc1ccc(-c2csc(N3CCC(C(N)=O)CC3)n2)cc1` reads “inactive”; that for `c1nc(N2CCCCC2)c2cc(-c3ccc4c(c3)OCO4)ccc2n1`, “inactive”.
The result for `O=C(Nc1nnc(-c2ccncc2)s1)NC12CC3CC(CC(C3)C1)C2` reads “inactive”; that for `NC(=O)C1CCN(c2nc(-c3cccc(F)c3)cs2)CC1`, “inactive”.
The result for `O=C(O)c1ccc2c(c1)C(=O)N([C@H](Cc1ccc([N+](=O)[O-])cc1)C(=O)O)C2=O` reads “inactive”.
Regarding `Cc1ccc(NS(=O)(=O)c2cc3c(cc2Cl)NC(=O)C3)cc1C`, the Potency result was “inactive”.
The result for `CONC(=O)C[C@@H](C#N)NC(=O)[C@@H]1CCCN1C(=O)[C@@H](NC(=O)c1ccc(N)c(Cl)c1)C(C)(C)C` reads “inactive”.
As to `CSc1ccc(-c2cncc(NC(=O)c3cccs3)c2)cc1`, the Potency entry is “inactive”.
The result for `Nc1nc(Nc2cc(F)cc(F)c2)nc(NC2CCCC2)n1` reads “inactive”.
As for `COc1ccc(C2Nc3ccccc3C(=O)N2Cc2ccco2)cc1COc1ccccc1` (configuration not stated), the Potency entry is “inactive”.
The result for `Cc1ccc(N2CCN(C(=S)Nc3cc(C)ccn3)CC2)cc1` reads “inactive”; that for `CCOC(=O)c1ccoc1-c1ccc2ncnc(N(C)Cc3sccc3C)c2c1`, “inactive”; that for `O=S(=O)(NCCCCNS(=O)(=O)c1c(F)cccc1F)c1ccc2c(c1)OCCO2`, “inactive”.
The result for `N[C@H]1CCN(c2cnc3c(O)ccc(C(=O)O)c3c2)C1` reads “inactive”; that for `O=C1CCCC2=C1C(c1[nH]ncc1Cl)NC(=NCCc1cccnc1)N2` (configuration not stated), “inactive”; that for `O=C(Nc1ccc2ccccc2c1)Nc1nnc(-c2ccccc2Cl)s1`, “inactive”.
